# Shown are actives, neighbours in structure and some others; about 10% of the full set was active somewhere.
# JMJD2A Tudor = blocks the human JMJD2A Tudor domain. AID 504339. Potency, µM (doses to about 114 µM), for the others: at the top dose activity change, negative = inhibition, most hits filed as inhibitors. actives 4.4% (n = 390,000). AlphaScreen JMJD2A-Tudor / H3K4me3 peptide binding; note: % is set by controls: 0 for no effect and ±100 for the full control effect; nearly all actives have a fitted effect of over 50% in size
# Target sequence (O75164 whole entry, looked up, the tested form may be a part): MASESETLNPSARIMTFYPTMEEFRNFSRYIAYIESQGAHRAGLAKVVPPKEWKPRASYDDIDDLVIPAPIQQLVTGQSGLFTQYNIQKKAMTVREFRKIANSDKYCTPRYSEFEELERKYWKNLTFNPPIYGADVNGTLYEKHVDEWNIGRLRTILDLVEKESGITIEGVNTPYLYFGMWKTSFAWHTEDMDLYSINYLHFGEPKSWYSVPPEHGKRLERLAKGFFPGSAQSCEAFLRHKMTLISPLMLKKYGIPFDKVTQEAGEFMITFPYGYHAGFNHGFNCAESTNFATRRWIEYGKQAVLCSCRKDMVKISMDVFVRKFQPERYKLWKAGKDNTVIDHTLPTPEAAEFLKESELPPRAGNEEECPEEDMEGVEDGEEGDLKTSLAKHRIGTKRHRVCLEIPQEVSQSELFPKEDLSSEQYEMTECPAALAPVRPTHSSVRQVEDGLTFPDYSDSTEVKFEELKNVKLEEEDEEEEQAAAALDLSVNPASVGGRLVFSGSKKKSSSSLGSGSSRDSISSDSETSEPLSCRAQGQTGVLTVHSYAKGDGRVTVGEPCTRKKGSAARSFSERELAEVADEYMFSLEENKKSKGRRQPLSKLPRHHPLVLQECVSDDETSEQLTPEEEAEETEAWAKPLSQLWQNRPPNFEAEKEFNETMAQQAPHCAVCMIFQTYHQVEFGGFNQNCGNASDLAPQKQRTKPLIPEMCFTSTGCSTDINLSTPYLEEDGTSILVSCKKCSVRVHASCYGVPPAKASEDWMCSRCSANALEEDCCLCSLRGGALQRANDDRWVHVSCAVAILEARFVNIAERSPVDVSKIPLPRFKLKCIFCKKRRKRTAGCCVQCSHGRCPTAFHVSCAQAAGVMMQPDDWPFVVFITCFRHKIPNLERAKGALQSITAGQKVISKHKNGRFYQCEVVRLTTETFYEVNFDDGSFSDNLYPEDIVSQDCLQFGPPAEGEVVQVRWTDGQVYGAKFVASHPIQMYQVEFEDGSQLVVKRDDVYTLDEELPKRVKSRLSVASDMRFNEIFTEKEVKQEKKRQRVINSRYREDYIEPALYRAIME
# BAZ2B inh = inhibitors of human BAZ2B bromodomain. actives 4.4% (n = 360,000). AlphaScreen BAZ2B-H3K14Ac peptide displacement. Q9UIF8. AID 504333. Potency, µM (titrated, usually from 114 µM), for the others: at the highest dose activity change, negative = inhibition, hits mostly inhibitors; note: % is set by controls: 0 for no effect and ±100 for the full control effect; nearly all actives have a fitted effect of over 60% in size
#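 AlphaScreen displacement of biotin-H3(5-23)K14Ac peptide (50 nM final) from BAZ2B (50 nM final) in PBS pH 7.4, 0.01% Tween-20; complex preformed 30 min RT, then compounds (top 110 uM) 30 min RT, beads 20 min dark.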
# HP1b binding inh = inhibitors of HP1-beta chromodomain binding to methylated histone tails; P83916; AlphaScreen HP1-beta / biotin-H3K9me3 peptide binding; Potency, µM (highest dose often 114 µM), for inactives: at the top dose activity change, negative = inhibition, most hits filed as inhibitors; actives 0.56% (n = 390,000); note: nearly all actives have a fitted effect of over 70% in size
#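 HP1-beta protein (50 nM final) preincubated 30 min at room temperature with biotinylated H3(1-18)K9me3 peptide (50 nM) in PBS pH 7.4, 0.01% Tween-20, then compound added for 30 min. AlphaScreen streptavidin donor/nickel chelate acceptor beads (10 ug/mL final), 30 min dark, luminescence read.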
# G9a block = G9a (human) methyltransferase inhibition | G9a H3K9 monomethylation, AlphaScreen, 2 h | actives 8.8% (n = 350,000) | Q96KQ7 | Potency, µM (highest dose often 102 µM), for the others: top-dose activity, negative = inhibition, actives largely listed as inhibitors; note: % is set by controls: 0 for no effect and ±100 for the full control effect; nearly all actives have a fitted effect of over 75% in size
#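 Chemiluminescent proximity detection of H3K9 monomethylation, read after 10 min bead incubation in the dark. Reaction: 20 nM G9a, 500 nM biotin-H3K9 peptide, 20 uM SAM cofactor, 2 h, room temperature, following 15 min enzyme-compound preincubation.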
# GLS inh = glutaminase GLS (human) inhibition | O94925 | Potency, µM (doses to about 45.5 µM), for inactives: at the highest dose activity change, negative = inhibition, usual class: inhibitors | actives 0.21% (n = 410,000) | GLS enzymatic activity, qHTS titration; note: % is set by controls: 0 for no effect and ±100 for the full control effect
#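 hKGA; 45 mM KH2PO4 pH 8.2 + 0.02% Tween-20; cpd via pin tool; 1 mM Gln soln; GluOx/HRP/Amplex Red; RT 30 min; fluor. t0 & final.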
# Starred values were filed as active, the others as inactive; ? = inconclusive; / = not tested or not shown; [ ] = remark or other dose. Calls come from the whole dose curve; as a rule, active = well fitted curve in the direction sought with a large enough effect; inconclusive = small, poorly fitted or top-dose-only effect, or another doubt; inactive = no such curve, though single readings can be large; an effect the other way counts as inactive or inconclusive. Potency is the fitted concentration of half-maximal effect.
SMILES,JMJD2A Tudor,BAZ2B inh,HP1b binding inh,G9a block,GLS inh
COc1cc(C(=O)Nc2ccc(NC(=O)c3ccccc3)nc2)cc(OC)c1OC,-6%,?,22%,17%,-14%
O=C(O)c1ccccc1C(=O)NCC(O)c1ccccc1 (stereo not given),-4%,1%,38%,7.9µM*,-11%
O=C(COc1ccc(S(=O)(=O)N2CCc3ccccc32)cc1Cl)NCc1ccccn1,45µM*,79µM*,-1%,14µM*,0%
CCC(C)Sc1oc(-c2ccco2)nc1S(=O)(=O)c1ccc(C)cc1 (stereo not given),-1%,60%,83%,54%[59 µM],4%
COc1cc2c(=O)n(Cc3ccccc3Cl)c(=O)n(CC(=O)Nc3ccc(C)c(C)c3)c2cc1OC,-2%,0%,24%,0%[59 µM],2%
COc1ccc(C)cc1NC(=O)C1CCCN1C(=O)OCc1ccccc1 (stereo not given),9%,-2%,41%,7%[59 µM],-9%
O=S(=O)(Nc1ccccc1)c1cccc2nsnc12,?,50µM*,?,?,3%
CCCCN(CC)Cc1ccc(CNC(=S)Nc2ccc(C)cc2Cl)o1,-34%,4%,3%,35µM*,1%
O=C(c1ccc(S(=O)(=O)Nc2ccccc2F)cc1)N1CCN(c2ccccc2O)CC1,32µM*,2%,27%,?,25%
COC(=O)c1cc2occc2n1CC(=O)Nc1ccc(C(C)C)cc1,-4%,-4%,35%,1%[59 µM],0%
CC1CCc2c(sc(NC(=O)COc3ccccc3C(C)(C)C)c2C#N)C1 (stereo not given),-19%,1%,-5%,10µM*,-14%
CC(C)Oc1ccc(S(=O)(=O)N2CCOCC2)cc1NC(=O)c1ccc(Cl)c(S(=O)(=O)N2CCOCC2)c1,/,/,/,/,-6%
Cc1ccc2[nH]c3c(c2c1)CN(C(=O)CN1CCN(c2ccccc2F)CC1)CC3,/,-25%,/,32µM*,/
CC(C(=O)O)n1c2ccccc2c2cnn(C)c(=O)c21 (stereo not given),-5%,-6%,40%,45µM*,-11%
Cc1ccc(OCCC(=O)OCC(=O)c2ccc3c(c2)NC(=O)CO3)cc1,-4%,13%,51%,-17%[59 µM],0%
O=C(Nc1ccc(S(=O)(=O)Nc2ncccn2)cc1)c1cccc(Cl)c1,1%,1%,42%,4%[59 µM],0%
Nc1c(C(=O)N/N=C/c2ccc(F)cc2)oc2nc(-c3ccccc3)cc(-c3ccco3)c12,-32%,-22%,13%,28µM*,-7%
COc1ccc(-n2cc(C(=O)c3ccccc3O)cn2)cc1,20%,23%,49%,77%,0%
Cc1ccnc(SCC(=O)N2CCc3ccccc3C2)n1,-8%,-27%,-5%,40µM*,-3%
O=C1NC(=O)C2(CCc3ccccc32)N1 (stereo not given),-2%,-6%,19%,-5%[0.501 µM],5%
C=CC[C@@H](Cc1ccc(F)cc1)C(=O)OC[C@@H]1CCCN1C(=O)[C@@H](CC=C)CC(=O)NCCO,-25%,/,30%,/,-2%
COc1ccc(C(=S)N2CCN(c3ccccc3C)CC2)cc1,-30%,-28%,-10%,8.9µM*,-1%
FC(F)(F)c1ccccc1-n1c(CN2CCCCC2)n[nH]c1=S,22µM*,-24%,21%,20µM*,4%
Cc1nc2nc(SCC(=O)NC(C)c3ccccc3)nn2c(C)c1Cc1c(F)cccc1Cl (stereo not given),-19%,-3%,28%,-4%[59 µM],2%
CCc1ccc(S(=O)(=O)N2CCN(Cc3ccco3)CC2)cc1,-14%,3%,5%,86%,-1%
SMILES,JMJD2A Tudor,BAZ2B inh,HP1b binding inh,G9a block,GLS inh
Cc1c(C(=O)Nc2ccc(F)cc2)oc2ccc(S(=O)(=O)N3CCCCCC3)cc12,-19%,-7%,-16%,?,-5%
c1ccc(-c2csc(=Nc3cccnc3)n2CC2CCCO2)cc1 (stereo not given),?,?,-11%,?,0%
O=C(C/C=N/OCc1ccc(Cl)cc1Cl)c1ccccc1,69%,131%,120%,85%[59 µM],-4%
O=C(NCc1ccc2c(c1)OCO2)c1cccc(C(=O)NCc2ccc3c(c2)OCO3)c1,-21%,/,23%,18%[59 µM],-4%
COc1cccc(C(=O)NCCS(=O)(=O)N2CCCC2)c1,-8%,-2%,20%,32µM*,1%
CC(=O)N1CC[n+]2c(-c3ccc(Cl)cc3Cl)csc21,-32%,?,28%,13µM*,3%
